Out of some 190,000 compounds screened, about 930 (0.49%) were called active. The list shows a part of the results. Entries with a potency or affinity are not part of this list. A number with no mark means an inactive call.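 How the source made its calls: active means z-score of insulin promoter reporter brightness in nuclei below -3 at 5 µM, with at least 500 cells counted; inconclusive means wells with under 500 cells, flagged as toxic or sparse; inactive means the rest.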

The nature of this assay: insulin promoter down-regulators in MIN6 cells, imaging, high-content screening, mouse beta cells (AID 1628). As to conditions: MIN6 insulin promoter GFP reporter, at 5 µM, stronger effect = lower value.
Turning to `CCOC(=O)CN1C(=O)S/C(=C/c2ccc(N3CCCCC3)o2)C1=O`, the z-score was 5.8.
Regarding `O=C(N/N=C/c1ccc(O)cc1O)c1ccc(CN2C(=O)c3cccc4cccc2c34)cc1`, the z-score was -3.91 (active).
For the compound `N#Cc1c(C(F)(F)F)cc(-c2ccccc2)nc1SCc1nc(N)nc(N2CCOCC2)n1`, the z-score is 15.4.
In the case of `COCCCn1cc(C(=O)c2cc(Br)ccc2O)cc(C#N)c1=O`, the z-score is 2.45.
`Cc1cc2nc3c(=O)n(Cc4ccccc4)c(=O)[nH]c3nc2cc1N`: the z-score was 12.1.
For `CCC(c1nnnn1CCc1ccccc1)N(Cc1ccco1)Cc1cc2cc(C)cc(C)c2[nH]c1=O` (stereo not given), the z-score was -3.35 (active).
Consider `Cc1cccc(OCCNc2nc3c(c(=O)n(C)c(=O)n3C)n2C)c1`, for which the z-score was 4.22.
For `COc1ccc(S(=O)(=O)NCc2ccncc2)cc1OC`, the z-score was -3.36 (active).
Take `C(=N\c1nc2ccccc2[nH]1)/c1cccs1`: the z-score was -1.35.
Consider `CC(=O)c1ccc2cccc3c2c1N=CN3C`, for which the z-score is 3.38.
On to `CC1(C#CC[N+]2(C)CCCCC2)CCC2C(O1)c1ccccc1OC2(C)C` (stereo not given), for which the z-score was 3.38.
As for `COc1ccc(-c2csc(NC(=O)c3ccccc3NS(=O)(=O)c3ccc(F)c(F)c3)n2)cc1`, the z-score was -4.95 (active).
Regarding `CC1(C)Cc2c(C#N)c(SCC(=O)c3ccccc3)nc(N3CCOCC3)c2CO1`, the z-score was -3.99 (active).
The figure for `Cc1ccc(S(=O)(=O)N2CCCC2C(=O)N(C)Cc2cccs2)cc1` (stereo not given) is 4.2.
The figure for `Cc1ccc(-c2noc(CSc3nnnn3-c3ccccc3)n2)cc1` is 2.35.
Consider `CCc1c(C)nc2ncnn2c1N1CCC(C(=O)Nc2ccc(C)cc2)CC1`, for which the z-score is -5.25 (active).
Regarding `CCN(Cc1ccccc1)C(c1cccs1)c1nnnn1C1CCCCC1` (stereo not given), the z-score is -3 (active).
Take `COc1cc(/C=N/N=C(\N)c2nonc2N)cc(OC)c1OC`: the z-score is 3.59.
With `O=S(=O)(NCc1csc(-c2ccccc2)n1)c1ccc(Cl)s1`, the z-score is 0.86.
In the case of `CCN(CC)S(=O)(=O)c1cccc(-c2nnc(SCCCC(=O)c3ccc(F)cc3)o2)c1`, the z-score is -4.17 (active).
`CCC(=O)N1CCCc2cc(S(=O)(=O)N3CCN(c4ccccc4F)CC3)ccc21`: the z-score is -5.64 (active).
With `Cc1ccc(C)c(NC(=S)N2CCCCCC2)c1`, the z-score is 0.89.
The figure for `Cc1cc(-c2nc3ncccc3o2)ccc1N` is 1.34; for `CC(=O)N1CCc2cc(Br)cc(S(=O)(=O)CCC(=O)Nc3c(C)n(C)n(-c4ccccc4)c3=O)c21` it is 2.32.
As to `O=C1/C(=N\S(=O)(=O)c2cccs2)C([n+]2cccc(Cc3ccccc3)c2)=C([O-])c2ccccc21`, the z-score is 6.82.
As to `Cc1nonc1NC(=O)CSc1nc2c(C)cccc2cc1C#N`, the z-score is 12.5.
For the compound `O=C(NCc1ccc(F)cc1)C1CCCN(S(=O)(=O)c2cccnc2)C1` (stereo not given), the z-score was 3.46.
Take `N#C/C(=C\c1ccc(-c2ccc(C(=O)O)cc2)o1)c1nc2ccccc2[nH]1`: the z-score is 6.2.
With `Cc1ccn2c(NC3CCCCC3)c(C)nc2c1`, the z-score was 3.89.
Turning to `COc1cccc(/C=N/NC(=O)c2c(C)nc3ccc(Br)cn23)c1O`, the z-score was -4.47 (active).
As to `CCOC(=O)CSc1nc2ccc(Nc3nc(N4CCOCC4)nc(N4CCOCC4)n3)cc2s1`, the z-score is -0.17.
The figure for `Cc1cc(C)cc(NC(=O)/C=C/c2ccc([N+](=O)[O-])s2)c1` is 5.99; for `Cn1c(=O)n(Cc2ccccc2F)c(=O)c2c1nc1n2CCN1Cc1ccco1` it is 2.8; for `NC(=S)N/N=C/c1cccc(O)c1O` it is -5.73 (active).
Take `Nc1c(C(=O)N/N=C/c2cccnc2)oc2nc(-c3ccco3)cc(-c3ccco3)c12`: the z-score was 5.39.
For the compound `Cc1ccccc1OCC(=O)OC1CCN(C)CC1`, the z-score is 8.59.
Regarding `CCCNC(=O)Cc1cc(=O)[nH]c(=O)[nH]1`, the z-score is -3.04 (active).
With `CC(C)(C)c1cc(CCC(=O)NNC(=S)NC(=O)c2ccccc2)cc(C(C)(C)C)c1O`, the z-score is -4.33 (active).
As to `Cc1cc(NC(=O)C2CC(=O)OC2c2ccccc2)no1` (stereo not given), the z-score was -4.4 (active).
The figure for `O=C(c1ccco1)N(Cc1ccccc1)c1cccc([N+](=O)[O-])c1` is 2.28; for `Cc1c(-c2ccc(O)cc2)nc2nc(-c3ccccc3)c(-c3ccccc3)nn12` it is 17.8.
As for `COc1cc2c(cc1NC(=O)CN1CCN(S(=O)(=O)c3ccccc3F)CC1)oc1ccccc12`, the z-score was 3.63.
For `COc1cccc(NC(=O)Cn2c(-c3cncs3)nc3ccccc32)c1` the value was 5.27.
As for `CC(C)OCCCn1c(NN)nc2ccccc2c1=O`, the z-score is -4.32 (active).
In the case of `CN(C)c1ccc(/C=C/C(=O)c2c(O)c3ccccc3oc2=O)cc1`, the z-score was 8.78.
As to `CCOc1ccccc1CNC(=O)c1cn(C)c(=O)c2c1c1ccccc1n2C`, the z-score is 1.59.
On to `CCn1c2ccccc2c2nnc(SCC(=O)Nc3cc(C)on3)nc21`, for which the z-score was 3.98.
Consider `CC1Cc2ccccc2N1S(=O)(=O)c1cccs1` (stereo not given), for which the z-score is -6.66 (active).
With `C#CC(C)(C)NC(=O)CSc1nc2c(c(=O)n(C)c(=O)n2C)n1CCCC`, the z-score is -7.25 (active).
Regarding `O=c1c2nnn(Cc3ccccc3)c2ncn1C/C=C/c1ccccc1`, the z-score is -5.83 (active).
With `C=CCn1c(SCc2c(C)noc2C)nc2sc3c(c2c1=O)CCCCC3`, the z-score was -4.19 (active).
As for `COc1cc2c3nnc(-c4ccc(F)cc4)c-3cn(Cc3ccccc3F)c2cc1OC`, the z-score was 6.27.
With `Cc1nn(-c2c(Cl)cc(Cl)cc2Cl)c(=O)c2ccccc12`, the z-score was 3.38.
For `O=c1cc(-c2ccc(O)cc2)oc2ccccc12` the value was -0.5.
For `CCn1c(SCC(=O)Nc2cc(OC)c(OC)c(OC)c2)nnc1-c1cccs1` the value was -4.1 (active).
With `COC(=O)c1sc2nc(-c3ccccc3)nc(N3CCN(C)CC3)c2c1C`, the z-score was -4.28 (active).
`CCCS(=O)(=O)N1CCC(C(=O)NCCC(C)C)CC1`: the z-score is 3.11.
Take `COc1ccc2nc(SCC(C)=O)c(C#N)cc2c1`: the z-score was 8.23.
In the case of `N#C/C(=C\N1CCN(Cc2ccc3c(c2)OCO3)CC1)c1nc2ccccc2s1`, the z-score was 3.92.
Turning to `COc1cc(S(=O)(=O)N2CCOCC2)ccc1NC(=O)COC(=O)C12CC3CC(CC(C3)C1)C2`, the z-score was 3.88.
